Inconclusive results are not listed. A number with no mark means an inactive call. The source made the active and inactive calls. The call rests on the fitted dose curve; in most records, active means well fitted inhibition curve with a large enough effect; inconclusive means small, poorly fitted or top-dose-only effect; inactive means flat fitted curve, though single readings scatter. Where a SMILES comes first, the peptide text is derived from it. [ ]: non-standard residue; d: D form. ξ: configuration not given here. ξLac(3-iPr) = CC(C)CC(O)C(=O)O; NMeV = CN[CH](C(=O)O)C(C)C; βAla = NCCC(=O)O
tested on: CRL-7250; experiment: Cytotoxic Profiling of Annotated Libraries Using Quantitative High-Throughput Screening (AID 1296008); details: Five cell lines viability, CellTiter-Glo ATP luminescence, 48-72 h; max response: stronger effect = lower value; further: nearly all actives have a fitted effect of over 60% in size
Method in brief: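 Cytotoxicity was measured as CellTiter-Glo ATP luminescence, read after 10 min at room temperature. Compound treatment of the cells lasted 48 or 72 hr at 37 degrees Celsius in a qHTS format.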
On the % scale 0 is the no-effect control and ±100 the full control effect; potency means the concentration at half of the fitted maximal effect.

| SMILES | max response | outcome | Potency |
| --- | --- | --- | --- |
| Cc1ccc(NC(=O)c2ccc(CN3CC[C@H](N(C)C)C3)c(C(F)(F)F)c2)cc1Nc1nccc(-c2cncnc2)n1 | -22.1% |  |  |
| C[C@H](N)C(=O)N[C@@H](Cc1ccc(O)cc1)C(=O)N1CCC[C@H]1C(=O)NCC(=O)N[C@@H](CCCCN)C(=O)N[C@@H](Cc1ccccc1)C(N)=O |  | inactive |  |
| CC(C)CC1OC(=O)C2CCCN2C(=O)CCNC(=O)C(Cc2ccccc2)NC(=O)C(C(C)C)N(C)C(=O)C(C(C)C)N(C)C1=O (stereo not given) (cyclo([ξLac(3-iPr)][NMeV][NMeV]F[βAla]P); configuration not given here) | 2.18% |  |  |
| COc1c2ccoc2cc2oc(CO[C@@H]3O[C@H](CO)[C@@H](O)[C@H](O)[C@H]3O)cc(=O)c12 | -0.0339% |  |  |
| C=C1CCC[C@]2(C)CC[C@@H](C(=C)C(=O)O)[C@H](O)[C@@H]12 | -0.497% |  |  |
| CC(C)C1=CC2C(CC[C@]2(C)O)[C@](C)(O)CC1 (stereo not given in full) | -11.6% |  |  |
| O=C(O)c1cn(C2CC2)c2cc(N3C[C@@H]4C[C@H]3CN4)c(F)cc2c1=O | -3.63% |  |  |
| CC1=CC2/C=C(\C)CC[C@@H](O)[C@@H](O)[C@@H]3O[C@@H]3C(=O)[C@]23C(=O)N[C@@H](CC(C)C)[C@@H]3[C@@H]1C (stereo not given in full) | -29.8% |  |  |
| CC1CCC2(C(=O)O)CCC3(C)C(=CCC4C5(C)CCC(O)C(C)(CO)C5CCC43C)C2C1(C)O (stereo not given) | 0.977% |  |  |
| O=C(Nc1ccccc1)N1CCN(Cc2ccc3ccccc3n2)CC1 |  | inactive |  |
| CCOC(=O)C(CCc1ccccc1)NC1CSC(c2cccs2)CN(CC(=O)O)C1=O (stereo not given) | 2.02% |  |  |
| C[C@@H]1CCC2C(C)(C)[C@H](O)CC[C@]2(C)[C@@]12Cc1c(O)cc3c(c1O2)CNC3=O (stereo not given in full) | -75.1% |  |  |
| COc1ccccc1Oc1ccc(N(Cc2cccnc2)S(=O)(=O)CC(F)(F)F)cc1 | -7.01% |  |  |
| Cc1csc(NC(=O)c2ccc(COc3cccc(Cl)c3)o2)n1 | -4.74% |  |  |
| CN(C)C(=O)NC1CCC(CCN2CCN(c3cccc(Cl)c3Cl)CC2)CC1 (stereo not given) | 1.18% |  |  |
| CN(c1ccccc1CNc1nc(Nc2ccc3c(c2)CC(=O)N3)ncc1C(F)(F)F)S(C)(=O)=O |  |  | 16.4 µM (active) |
| CC(=O)O[C@@H]1C[C@H](O)[C@@]23CO[C@H](O)[C@]1(C)C2C[C@@H](O)[C@]1(C)C3C(=O)[C@H](OC(C)=O)[C@@]2(C)[C@H](c3ccoc3)C[C@H]3O[C@]321 (stereo not given in full) |  |  | 0.485 µM (active) |
| C=C(C(=O)O)[C@H]1C[C@]2(C)[C@@H](O)CC[C@]23O[C@H]1C[C@@H]3C | -8.76% |  |  |
| CC(=O)O[C@@H]1[C@@H](CO)O[C@@](CO)(O[C@H]2O[C@H](COC(=O)/C=C/c3ccccc3)[C@@H](O)[C@H](O)[C@H]2O)[C@H]1O | -0.112% |  |  |
| CCC1C(=O)N(C)c2cnc(Nc3ccc(C(=O)NC4CCC(N5CCN(CC6CC6)CC5)CC4)cc3OC)nc2N1C(C)C (stereo not given) |  |  | 4.61 µM (active) |

| SMILES | max response | outcome | Potency |
| --- | --- | --- | --- |
| CCCCNc1ncc2c(-c3ccc(CN4CCN(C)CC4)cc3)cn(C3CCC(O)CC3)c2n1 (stereo not given) |  |  | 5.17 µM (active) |
| CC1=C(/C=C/C(C)=C\C=C\C(C)=C/C(=O)O)C(C)(C)CCC1 | -50.6% |  |  |
| O=[N+]([O-])c1cn2c(n1)OCC(OCc1ccc(OC(F)(F)F)cc1)C2 (stereo not given) | -10.3% |  |  |
| COc1ccc(F)cc1-c1cc(NC(=O)[C@@H]2CCCNC2)ncc1Cl |  |  | 0.291 µM (active) |
| O=S(=O)(Nc1ccccn1)c1ccc(N=Cc2c(O)[nH]c3ccc4ncsc4c23)cc1 |  | inactive |  |
| O=C(O)Cc1ccc2oc(-c3ccc(NC(=O)/C=C/c4ccc(Br)cc4)c(F)c3)nc2c1 | 4.13% |  |  |
| OCC(CO[C@@H]1O[C@H](CO)[C@@H](O)[C@H](O)[C@H]1O)c1ccc2c(c1)OCO2 (stereo not given in full) | 0.071% |  |  |
| CS(=O)(=O)N1CCC(NC(=O)c2[nH]ncc2NC(=O)c2c(Cl)cccc2Cl)CC1 |  |  | 3.26 µM (active) |
| CC#CC(=O)N1CCC[C@H]1c1nc(-c2ccc(C(=O)Nc3ccccn3)cc2)c2c(N)nccn12 | -4.15% |  |  |
| CN[C@@H]1[C@H](O[C@H]2[C@H](O[C@@H]3[C@@H](O)[C@H](O)[C@@H](N=C(N)N)[C@H](O)[C@H]3N=C(N)N)O[C@@H](C)[C@]2(O)C=O)O[C@@H](CO)[C@H](O)[C@H]1O | 2.94% |  |  |
| Cn1cncc1C(N)(c1ccc(Cl)cc1)c1ccc2c(c1)c(-c1cccc(Cl)c1)cc(=O)n2C (stereo not given) |  |  | 23.1 µM (active) |
| C/C=C/C=C/C(O)=C1\C(=O)[C@]2(C)C3C(C(=O)CC/C=C/C)=C(O)C4(C)C1[C@]1(C)O[C@@]4(O)[C@@]3(C)O[C@@]12O | -4.26% |  |  |
| O=C(NCc1ccccn1)Nc1nnc(-c2ccco2)o1 | 0.451% |  |  |
| CC(O)/C=C/C1(O)C(C)C(O[C@@H]2O[C@H](CO)[C@@H](O)[C@H](O)[C@H]2O)C(O)CC1(C)C (stereo not given in full) | 0.975% |  |  |
| CC1=CC(=O)C2C(C)(C)CCC[C@]2(C)[C@H]1CO (stereo not given in full) | -14.4% |  |  |
| CC(=O)OC1C(=O)C2(C)C(O)CC3OCC3(OC(C)=O)C2C(OC(=O)c2ccccc2)C2(O)CC(OC(=O)C(O)C(NC(=O)c3ccccc3)c3ccccc3)C(C)=C1C2(C)C (stereo not given) |  |  | 0.058 µM (active) |
| CC(C)CC1NC(=O)C(C)NC(=O)C(CC(C)C)OC(=O)CCCNC1=O (stereo not given) | -2.1% |  |  |
| C=CC(C)(C)c1[nH]c2ccccc2c1C[C@@H]1NC(=O)[C@H](Cc2c[nH]c3ccccc23)NC1=O | 3.43% |  |  |
| CC1=C(C)C(=O)OC(C(C)C2CCC3C4CC=C5CC(OC6OC(COC7OC(CO)C(O)C(O)C7O)C(O)C(O)C6O)CC(O)C5(C)C4CCC23C)C1 (stereo not given) | -1.46% |  |  |
| C=C1C(OC2OCC(O)C(O)C2O)CC2C(C)(C)C(O)CCC2(C)C1CC/C(C)=C\CO (stereo not given) | -6.07% |  |  |

— PubChem BioAssay (NCATS)
